Sampled rows, rich in hits. Any-hit rate of the full collection: about 3.3%.
HCV inhibitor = qHTS Assay for Inhibitors of Hepatitis C Virus (HCV); Huh7.5.1 HCVcc-Cre infection, luciferase reporter, 44 h; Potency, µM (doses to about 41.8 µM), inactives show at the top dose activity change, negative = inhibition, hits mostly inhibitors; 3.4% of 340,000 active; AID 651820, 2012; active = well fitted inhibition curve with a large enough effect; inconclusive = small, poorly fitted or top-dose-only effect, or another doubt; inactive = no such curve, though single readings can be large or run the other way
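Antiviral activity was scored by luciferase reporter output from cells infected with HCVcc-Cre (~0.5 moi) in presence of compound, 44 h infection period, cells seeded 1,000/well 4 h prior.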
VACV mCherry inh = qHTS for Stage-Specific Inhibitors of Vaccinia Orthopoxvirus: mCherry Reporter Primary qHTS | Potency, µM (series often up to 36.5 µM), without a hit: at the highest dose activity change, negative = inhibition, most hits filed as inhibitors | Vaccinia virus mCherry reporter infection, fluorescence | 0.63% of 310,000 active; calls by dose curve; tested in A549 cells; also: nearly all actives have a fitted effect of over 35% in size
VACV Venus inh = qHTS for Stage-Specific Inhibitors of Vaccinia Orthopoxvirus: Venus Reporter Primary qHTS; 0.46% of 330,000 active; Vaccinia virus Venus reporter expression, fluorescence; Potency, µM (highest dose often 36.5 µM), for the others: at the highest dose activity change, negative = inhibition, usual class: inhibitors; AID 720580, 2013; calls by dose curve; tested in A549 cells; also: nearly all actives have a fitted effect of over 30% in size
* marks the source's active call; other numbers are inactive results; i = inactive; ? = inconclusive; · = no result shown; [ ] = dose if it differs, or a comment. % is scaled to controls: 0 for no effect and ±100 for the full control effect; potency is read from the fitted curve at half-maximal effect.

SMILES	HCV inhibitor	VACV mCherry inh	VACV Venus inh
CCOC(=O)c1c(C)n(S(=O)(=O)c2ccc(C)cc2)c2ccc(NS(=O)(=O)c3ccc(C)cc3)cc12	·	-27%	-19%
Cc1ccc(-n2nc(CO)c(C(=O)NCCCc3ccccc3)n2)cc1C	·	-4%	-3%
O=C(N/N=C/c1cc2c(cc1Br)OCO2)c1c[nH]c2ccccc12	22µM*	·	·
COc1ccc(CNC(=O)Cn2cnc3c(NCc4ccccc4)ncnc32)cc1	-11%	?	-24%
Cc1nc(-c2ccc(NC(=O)c3ccccc3)cc2)cs1	11µM*	·	·
CN(CCOc1ccccc1)CC(=O)Nc1ccc([N+](=O)[O-])cc1Cl	?	14%	-1%
COc1ccccc1C(=O)N[C@@H]1c2ccccc2C2(CCN(Cc3ccc(C)o3)CC2)[C@H]1O	·	-5%	-24%
Cn1cc(CN2CCN(c3ncccn3)CC2)c(-c2cccc(Cl)c2)n1	7%	-13%	-19%
O=[N+]([O-])c1cccnc1S(=O)(=O)c1ccccc1	?	-20%	-6%
C=CCNc1nc2c(c(=O)n(C)c(=O)n2C)n1Cc1ccc(F)cc1	6.3µM*	-11%	-27%
CCOc1cc(N2CCOCC2)c(OCC)cc1NC(=O)c1ccc(C)cc1	?	-24%	-11%
Cc1ccc(F)cc1S(=O)(=O)NCc1nc(N2CCCC2)c2cccc(C)c2n1	·	i	-15%
O=C(ONC1=NCCCCC1)c1ccc(Cl)cc1	2.5µM*	·	-5%
COC(=O)Nc1ccc2ccc3c(NC(=O)OC)ccc4ccc1c2c43	13µM*	-17%	-19%
O=C(NCCc1ccccc1)c1ccc(NC(=O)c2cccnc2)cc1	-3%	·	·
CC(=O)n1cc(-c2ccncc2)c2ccccc21	10µM*	i	-17%
COc1ccc(CN(C)S(=O)(=O)c2ccc3c(c2)OCCO3)cc1	-8%	i	-4%
COc1cccc(-c2sc3ccc(OC)cc3c2C#CC(C)(C)O)c1	7.1µM*	?	?
COc1ccc2ccccc2c1/C=N\NC(=O)c1ccc(C)s1	10µM*	-2%	-19%
COc1ccccc1CN1CCC(n2cc(C(=O)N3CCCCC3)nn2)CC1	·	-15%	-11%
Cn1c(SC2=CS(=O)(=O)c3ccccc32)nc2ccccc21	6.3µM*	·	?
O=C(NCc1ccccc1)C1C(c2ccccc2)=Nc2ccccc2N1C(=O)c1ccncc1 (stereo not drawn)	·	?	-19%
COc1ccccc1NC(=O)COC(=O)CCC(=O)c1cccs1	7%	-9%	-2%
CN(/N=C\c1ccc(O)c(O)c1)c1nc(-c2ccccc2)cc(-c2ccccc2)n1	11µM*	?	?
CC1(CCc2ccc3c(c2)OCO3)NCCc2c1[nH]c1ccccc21 (stereo not drawn)	11µM*	·	·
SMILES	HCV inhibitor	VACV mCherry inh	VACV Venus inh
COc1cc(OC)c(C(C)=O)c(O)c1C	·	i	-8%
CC(C)C(C(=O)NCC1CCCO1)N(C(=O)CNS(=O)(=O)c1ccccc1)C1CCCCC1 (stereo not drawn)	4%	5%	5%
Cc1cc(NC(=O)CCC(=O)N(Cc2cccs2)C(C(=O)NC2CCCC2)c2ccncc2)no1 (stereo not drawn)	-9%	-1%	-22%
Cc1cnnc2ccccc12	·	i	-5%
Cc1ncc2c(c1CNC(=O)c1cncs1)CCN(C(=O)c1ccc(-c3ccccc3)cc1)C2	·	-19%	-12%
CC1CCCCN1S(=O)(=O)c1ccc(C(=O)Nc2sc3c(c2C(N)=O)CC(C)(C)NC3(C)C)cc1 (stereo not drawn)	·	-17%	-17%
CCc1ccc(/C(C)=N/NS(=O)(=O)c2ccc(OC)cc2)s1	-2%	·	·
CCC1CN(C(=O)N2CCC(C(=O)N(C)Cc3ccccc3)CC2)c2ccccc2O1 (stereo not drawn)	·	-3%	-14%
CC(C)N(C(=O)[C@H]1C[C@H](CC(=O)NCc2cccc(C(F)(F)F)c2)C(=O)N2CCc3c([nH]c4cc(CCC(=O)N(C)C)ccc34)[C@]12C)C(C)C	-29%[8.37 µM]	?	?
CCCCn1c(N)c(-c2nc3ccccc3s2)c2c([N+](=O)[O-])nn(C)c(=O)c21	2%	-17%	-5%
C=CCN(c1ccccc1)S(=O)(=O)c1cccc(C(=O)NC2CCN(Cc3ccccc3)CC2)c1	14µM*	?	?
Cc1c(C(=O)NCC(C)C)sc2ncnc(NCC3CCCO3)c12 (stereo not drawn)	·	-11%	-1%
CC(=O)n1c2ccccc2c2nc3ccccc3nc21	-1%	·	·
O=C(/C=C/c1ccccc1)CC(=O)c1ccccc1O	11µM*	·	·
N[C@@H](Cc1ccc(O)cc1)C(=O)NO	·	i	-7%
O=C(C[n+]1ccnc2ccccc21)c1ccc(Br)cc1	·	-9%	-2%
Cc1ccc(S(=O)(=O)Nc2ccc3c(c2)C(=O)N([C@H](C)CO)C[C@H](C)[C@@H](CN(C)C(=O)Nc2ccc(C(F)(F)F)cc2)O3)cc1	13µM*	-18%	-25%
CCN(c1ccccc1)S(=O)(=O)c1ccc(NC(=O)c2nc(SC(C)C)ncc2Cl)cc1	·	-16%	-5%
CC1(C)CC(=O)C/C(=N\NC(=O)CCc2ccc(S(=O)(=O)N3CCOCC3)cc2)C1	6%	-15%	-10%
CCOC(=O)/C(=C\c1ccccc1)C(=O)CCN1CCOCC1	10µM*	i	-7%
COCCCNCCCCOc1cccc(Br)c1	?	i	-8%
CCOC(=O)c1ccc(N2CCN(c3ccccc3OC)CC2)c(NC(=O)Nc2ccc(CC)cc2)c1	·	-18%	-13%
Cc1ccc(C)c(NC(=O)C2CCN(c3ncnc4c3nc3n4CCCCC3)CC2)c1	·	i	-2%
CCc1cc2c(NC(Cc3ccccc3)C(=O)O)nc(C)nc2s1 (stereo not drawn)	10%	·	·
Cc1cc(Cl)c2oc(C(=O)NCC(C)(C)N3CCOCC3)c(C)c2c1	?	i	2%
Cc1ccc(Cn2ccsc2=NC(=O)COC(=O)c2ccc(O)cc2O)cc1	11µM*	·	·
Cc1[nH]c2ccccc2c1C(=O)CNc1ccc(Br)cc1	·	-14%	-14%
CC(=O)Nc1ccc(-c2csc(NC(=O)Cc3cccc(F)c3)n2)cc1	7.9µM*	?	-22%
Fc1ccc(COc2ccccc2CNCc2ccncc2)cc1	?	-10%	-11%
CCOC(=O)/C(C#N)=C/c1cc(C)n(-c2ccccc2)c1C	32µM*	-15%	-5%

Source: PubChem BioAssay
